Laboratory results from PubChem BioAssay AID602399 (Sanford-Burnham Center for Chemical Genomics, 2012).
The whole screen tested about 360,000 compounds, of which about 2,800 (0.78%) were called active. What follows is part of a selection rich in actives, with near analogues and random picks from the rest. A number with no mark means an inactive call. Rule as the data show it: active = inhibition above about 26%; inactive = the rest.

Test system: Nicotinate-nucleotide adenylyltransferase NadD (Staphylococcus aureus N315)
Test: S. aureus NadD enzyme activity blockers – biochemical, colorimetric, uHTS, primary screen (AID 602399)
Conditions: purified NadD enzyme, colorimetric absorbance read-out; at 20 µM; hits give high values

Q: How did the inhibition turn out when `CC(C)c1c(C(=O)N/N=C/c2ccccc2C(=O)O)nnn1-c1nonc1N` was run?
A: -2.34%

Q: Which inhibition does the source give for `COc1ccc(-c2nn(-c3ccccc3)cc2/C=N/Nc2ccccn2)cc1OC` here?
A: 30.9% (active)

Q: For `C/C(=N\NC(=O)CNc1cccc2ccccc12)c1ccc(Br)s1`, which inhibition is on record?
A: 64.5% (active)

Q: How did the inhibition turn out when `CN(C)c1ccc(/C=N/NC(=O)c2ccc(Cn3cc(Br)cn3)o2)cc1` was run?
A: 4.66%

Q: For `Oc1ccc(C2Nc3cccc4cccc(c34)N2)cc1`, which inhibition is on record?
A: 57.7% (active)

Q: For `CC(=O)N1c2ccc(S(=O)(=O)N3CCC(C(=O)NC4CCCCC4C)CC3)cc2CC1C` (stereo not drawn), which inhibition is on record?
A: 1.28%

Q: Which inhibition does the source give for `Cc1nc(-c2ccc(F)cc2)c(CC(=O)Nc2cc(S(=O)(=O)N3CCCCC3)ccc2C)s1` here?
A: 6.89%

Q: For `CCOC(=O)N1CCN(S(=O)(=O)c2cc3c(cc2C)NC(=O)CO3)CC1`, which inhibition is on record?
A: 6.26%

Q: For `CCNc1nc(SCCOc2ccccc2)nc(N(C)C)n1`, which inhibition is on record?
A: -6.51%

Q: For `COc1c(F)c(F)c(-c2csc(N)n2)c(F)c1F`, which inhibition is on record?
A: -5.11%

Q: With `COC(=O)c1ccc(/C=N/N2C(C)CCCC2C)cc1` (stereo not drawn) as the compound, how does the inhibition read?
A: -8.27%

Q: For `S=c1[nH]nc(NCCc2ccccc2)s1`, which inhibition is on record?
A: 6.24%

Q: `O=S(=O)(c1ccc(Cl)cc1)N1CCCN(c2ccc(C(F)(F)F)cn2)CC1` was tested. Which inhibition did it give?
A: -6.85%

Q: `Cc1c2cnn(CC(=O)NCc3ccccn3)c(=O)c2c(C)n1Cc1ccc(Cl)cc1` was tested. Which inhibition did it give?
A: 0.351%

Q: How did the inhibition turn out when `Cc1ccc2cccc(O)c2[n+]1[O-]` was run?
A: -2.68%

Q: `O=C(O)C1=NN(c2c(F)c(F)cc(F)c2F)C(=O)CC1` was tested. Which inhibition did it give?
A: -2.16%

Q: `COC(=O)[C@]12CCCCC=C1N(Cc1ccc(Cl)cc1Cl)C(=O)[C@H](CC(=O)NCc1cccc3ccccc13)C2` was tested. Which inhibition did it give?
A: 16.3%

Q: For `CCc1nc2oc3ccccc3c(=O)c2c(=O)n1Cc1ccc(OC)cc1`, which inhibition is on record?
A: 2.99%

Q: With `CSc1nnc2c(n1)OC(c1ccsc1)N(C(C)=O)c1ccccc1-2` (stereo not drawn) as the compound, how does the inhibition read?
A: -0.91%

Q: For `CC1CCC2(CC1)NC(=O)N(CC(=O)c1cccn1C)C2=O` (stereo not drawn), which inhibition is on record?
A: -3.17%

Q: `CN(CC(=O)N1CCN(c2ccccc2)CC1)S(=O)(=O)c1cccs1` was tested. Which inhibition did it give?
A: -2.17%

Q: Which inhibition does the source give for `CCC1CCc2c(sc(NC(C)=O)c2C#N)C1` (stereo not drawn) here?
A: 1.07%

Q: With `CCOC(=O)c1cccc(NC(=O)CCc2nnc3ccc(N4CCOCC4)nn23)c1` as the compound, how does the inhibition read?
A: -5.9%

Q: For `Cc1ccc(CC2CC(=O)N(c3nc(C)cc(C)n3)C2=O)cc1` (stereo not drawn), which inhibition is on record?
A: -0.638%

Q: For `Cc1cc(C(=O)OC(C)C(=O)NC2CCCCC2C)c(C)o1` (stereo not drawn), which inhibition is on record?
A: -0.327%

Q: How did the inhibition turn out when `O=C(/C=C/c1ccco1)NC(=S)N1CCCCC1` was run?
A: 0.202%

Q: With `COc1cc(C(F)(F)F)c(C(=O)N(C)c2ccc(Cl)cc2)cn1` as the compound, how does the inhibition read?
A: -3.26%

Q: `COC(=O)c1ccc(CSc2nnc(NC(C)C)s2)cc1` was tested. Which inhibition did it give?
A: -1.36%

Q: For `Cc1cc2nc(-c3ccco3)c(Cc3cccc(F)c3)n2c(C)c1Br`, which inhibition is on record?
A: 50.5% (active)

Q: With `CCn1c(=N)c(S(=O)(=O)c2ccc(F)cc2)cc2c(=O)n3ccccc3nc21` as the compound, how does the inhibition read?
A: 7.46%

Q: With `O=c1c(-c2ccccc2)cnc2n1CCS2` as the compound, how does the inhibition read?
A: -3.39%

Q: For `CC(C#N)(NC(=O)CN1CCN(S(=O)(=O)c2cc(C(F)(F)F)ccc2Cl)CC1)C1CC1` (stereo not drawn), which inhibition is on record?
A: -1.47%

Q: With `Oc1oc(-c2ccccc2Br)nc1/C=N/c1ccccn1` as the compound, how does the inhibition read?
A: -8.02%

Q: How did the inhibition turn out when `CCOc1ccc(C(=O)Nc2cccc(SC)c2)cc1` was run?
A: -7.85%

Q: Which inhibition does the source give for `CON(C)S(=O)(=O)c1ccc2c(c1)NC(=O)C1CCCN21` (stereo not drawn) here?
A: 10.3%

Q: For `CS(=O)(=O)c1sc2nc(-c3ccccc3)cc(-c3ccccc3)c2c1N`, which inhibition is on record?
A: 43.8% (active)

Q: For `Cc1cc(C)c2nc(-c3cccnc3)cc(C(=O)Nc3ccc(S(=O)(=O)Nc4onc(C)c4C)cc3)c2c1`, which inhibition is on record?
A: 42.3% (active)

Q: `O=C1NC[C@H](Cc2ccc(O)cc2)N(C[C@@H]2CCCN2C[C@H](Cc2ccccc2)N2C[C@H](Cc3ccccc3)N(CC3CCCCC3)C(=O)C2=O)C1=O` was tested. Which inhibition did it give?
A: 38.8% (active)

Q: How did the inhibition turn out when `CCC(C)OC(=O)C(C)Oc1ccc(-c2ccccc2)cc1` (stereo not drawn) was run?
A: 2.06%

Q: How did the inhibition turn out when `O=c1[nH]c(CSc2ncc(-c3ccc(F)cc3)n2Cc2ccco2)nc2ccccc12` was run?
A: 1.31%

Q: How did the inhibition turn out when `O=C(N/N=C/c1ccccn1)c1cccc(NC(=O)c2ccc(Cl)cc2)c1` was run?
A: 6.47%

Q: Which inhibition does the source give for `CC(Sc1nncn1C)C(=O)NCCC1=CCCCC1` (stereo not drawn) here?
A: -5.51%

Q: With `CC(C)(C)c1ccc(Cn2nnc3c(=O)[nH]c(C4CCCN(C(=O)c5ccco5)C4)nc32)cc1` (stereo not drawn) as the compound, how does the inhibition read?
A: 4.55%

Q: How did the inhibition turn out when `COc1cccc(N(CC(=O)NC2CCCCCC2)S(=O)(=O)c2ccccc2)c1` was run?
A: -2.69%

Q: How did the inhibition turn out when `Cn1c(SCC(=O)N/N=C/c2ccc(O)c(O)c2)nc2ccccc21` was run?
A: -4.08%

Q: `Cn1c(N)c(C(=O)COC(=O)c2cccc(S(=O)(=O)N3CCOCC3)c2)c(=O)n(C)c1=O` was tested. Which inhibition did it give?
A: -4.47%

Q: Which inhibition does the source give for `CC(C)(C)C(=O)c1cnc(Nc2ccccc2)s1` here?
A: -4.48%

Q: `O=[N+]([O-])c1cc(S(=O)(=O)Nc2cccc(Cl)c2)ccc1N=Nc1c(O)[nH]c2ccccc12` was tested. Which inhibition did it give?
A: 61% (active)

Q: `CCCCCCc1cc2cc(-c3nnc(-c4ccccc4)o3)c(=O)oc2cc1O` was tested. Which inhibition did it give?
A: 87.5% (active)

Q: For `CC1(OC(=O)C2CCCC2)C(=O)C=C2C=C(c3ccc(C#N)cc3)OC=C2C1=O` (stereo not drawn), which inhibition is on record?
A: 51.9% (active)

Q: Which inhibition does the source give for `Cc1cc(-c2n[nH]c(=S)n2/N=C/C(Br)=C/c2ccccc2)n[nH]1` here?
A: 17.3%

Q: `Cc1nn(-c2ccc(F)cc2)c(Cl)c1/C=C(/CCC(=O)O)c1nc2ccccc2s1` was tested. Which inhibition did it give?
A: 6.39%

Q: `COc1ccc([N+](=O)[O-])cc1NC(=O)CC1SC(=Nc2cccc(C)c2C)N(/N=C(\C)c2ccc(C)cc2)C1=O` (stereo not drawn) was tested. Which inhibition did it give?
A: 26.7% (active)

Q: `CCCNC(=O)c1cnc(-c2ccccc2)nc1-c1ccccc1` was tested. Which inhibition did it give?
A: -3.59%

Q: Which inhibition does the source give for `CC1=CC2=NC(=O)/C(=C/c3coc4ccccc4c3=O)C(=N)N2O1` here?
A: -6.03%

Q: With `CCCc1nc2c3ccccc3ccn2c1Cc1ccccc1C(F)(F)F` as the compound, how does the inhibition read?
A: 1.56%

Q: How did the inhibition turn out when `CCCCCOc1ccc(/C=C/C(=O)NCCc2nc3ccccc3[nH]2)cc1OC` was run?
A: 0.224%

Q: `CC1CN(C(=O)c2ccccc2NS(=O)(=O)c2cccc([N+](=O)[O-])c2)CC(C)O1` (stereo not drawn) was tested. Which inhibition did it give?
A: 4.4%
